# Experimental data taken from PubChem BioAssay AID1626 (SRMLSC, 2009).
# The whole screen tested about 220,000 compounds, of which about 2,000 (0.91%) were called active. Inconclusive results (about 2%) are left out. Rule as the data show it: inconclusive = inhibition above about 80% without an active follow-up result; inactive = below that; test concentration not stated here. A selection follows. Results with a measured potency or affinity are listed apart.
# Assay: M. tuberculosis H37Rv growth inhibitors, H37Rv strain (AID 1626);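 also: bacteria incubated seven days before Alamar blue readout; 0% = bacteria only wells and 100% = bacteria with antibiotic wells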
# Settings: stronger effect = higher value, concentration not given here
row,SMILES,inhibition
1,COc1ccc(NC(=O)C2CCCN(S(=O)(=O)c3cccc4nonc34)C2)cc1OC (centres undefined),0.88% (inactive)
2,CCOC(=O)c1c(-c2ccc(C)s2)csc1N,3.65% (inactive)
3,Cc1nc2c(C#N)cnn2c2c1CCNN2C,-8.46% (inactive)
4,COc1ccccc1-c1cc(C(=O)N2CCN(c3ccc(F)cc3)CC2)no1,4.4% (inactive)
5,Cc1cccc(NC(=O)NNS(=O)(=O)c2ccc(F)cc2)c1,7.42% (inactive)
6,O=C(CN1CCN(C(=O)c2ccco2)CC1)N1CCc2[nH]c3ccccc3c2C1,7.26% (inactive)
7,COc1ccc(C2CC(=O)C3=C(C2)Nc2ncnn2C3c2ccccc2)cc1 (centres undefined),-8.64% (inactive)
8,O=C(CSc1nc2ccccc2o1)Nc1nc2ccccc2s1,-3.19% (inactive)
9,Cc1nnc(NC(=O)CSc2nc3ccccc3o2)s1,-1.02% (inactive)
10,Cc1ccccc1Cn1nnc(-c2ccc(C(=O)O)cc2)n1,-5.85% (inactive)
11,N#Cc1cncc(-c2ccc3c(c2)OCCOCCOCCOCCOCCO3)n1,5.9% (inactive)
12,Nc1nc(-c2ccc3c(c2)OCCO3)cs1,78.2% (inactive)
13,Cc1ccc(-n2ncc3c2ncn2c(C)nnc32)cc1C,14.5% (inactive)
14,CC(C)(C)C(=O)Nc1ccc(-c2csnn2)cc1,-0.28% (inactive)
15,NC(=O)c1ccc(-c2csnn2)cc1,0.58% (inactive)
16,Cc1ccc(NC(=O)C(C)OC(=O)c2ccc(NS(=O)(=O)c3ccc(F)c(F)c3)cc2)cc1 (centres undefined),-2.38% (inactive)
17,Cc1nc2c(c(=O)n1CCC(C)C)c1nc3ccccc3nc1n2CC1CCCO1 (centres undefined),2.15% (inactive)
18,CC1CCN(S(=O)(=O)c2cccc(-c3cn4cc(Cl)ccc4n3)c2)CC1,-1.37% (inactive)
19,O=C(O)CCN1C(=O)C2C3c4ccccc4C(c4ccccc43)[C@@H]2C1=O (some centres undefined),-2.72% (inactive)
20,Cc1ccccc1-n1nc(C)c2c1N=C1C(Cl)=CC(Cl)=CN1C2c1ccc(C(=O)O)cc1 (centres undefined),-4.15% (inactive)
21,CC(=O)Nc1ccc(NC2=Nc3ccccc3N3C2=Nc2c(c(C)nn2-c2ccccc2)C3c2ccccc2)cc1 (centres undefined),75.1% (inactive)
22,CCCc1nnc(NC(=O)OCC)s1,4.01% (inactive)

row,SMILES,inhibition
1,CC(NC(=O)C1CC1)C(c1cccs1)N1CCOCC1 (centres undefined),4.47% (inactive)
2,O=C(CSc1nnc(Cc2ccccc2)o1)c1ccc(F)cc1,6.24% (inactive)
3,Cn1c(NC(=O)/C=C/c2ccco2)cc(=O)n(C)c1=O,-0.44% (inactive)
4,COc1ccc(NC(=O)c2sc3nc(Cc4ccccc4)cc(C(F)(F)F)c3c2N)cc1OC,7.82% (inactive)
5,Nc1c(C(=O)NC23CC4CC(CC(C4)C2)C3)sc2nc3c(c(C(F)(F)F)c12)CCC3,-10.2% (inactive)
6,CCNC(=S)Nc1sc2c(c1C#N)CCC(C)C2 (centres undefined),9.49% (inactive)
7,Cc1ccc(N2CN=C3SCC(=O)N3C2)cc1C,73.8% (inactive)
8,O=C1CSC2=NCN(c3ccccc3)CN12,5.48% (inactive)
9,CN(C)c1ccc(N2CN=C3SCC(=O)N3C2)cc1,-6.22% (inactive)
10,Cc1cc(C)cc(N2CN=C3SCC(=O)N3C2)c1,4.22% (inactive)
11,O=C1CN(C(=S)Nc2ccc(OC(F)F)cc2)CCN1,5.94% (inactive)
12,CCOc1cc(C=O)cc(Br)c1OCC(N)=O,-0.11% (inactive)
13,COc1ccc(/C(O)=C2/C(=O)C(=O)N(CCN3CCOCC3)C2c2cccnc2)cc1OC (centres undefined),-6.27% (inactive)
14,Cc1nc(CS(=O)c2ccc(Cl)cc2)cc(N2CCOCC2)n1 (centres undefined),5% (inactive)
15,COCc1cc(Sc2ccc(Cl)cc2)nc(C)n1,18.1% (inactive)
16,Cc1ccc2nsnc2c1S(=O)(=O)N1CCCC1,-7.86% (inactive)
17,CCCCCCCCn1c(=O)c(C(=O)OCC)c(O)c2ccccc21,7.93% (inactive)
18,CCCCCn1c(=O)c(C(=O)OCC)c(O)c2ccccc21,-3.26% (inactive)
19,CCOC(=O)Cc1csc(NC(=O)c2c(O)c3c(n(CC(C)C)c2=O)CCCC3)n1,71.9% (inactive)
20,CC(C)CCn1c(=O)c(C(=O)Nc2ccccc2S(N)(=O)=O)c(O)c2ccccc21,-11.9% (inactive)
21,O=c1cc(CN2CCCCC2)nc(C2CC2)[nH]1,3.51% (inactive)
22,Cc1ccc(C(=O)Nc2nccc(-c3cccs3)n2)cc1,-6.72% (inactive)

row,SMILES,inhibition
1,Oc1ccc(-c2nccc(-c3cccs3)n2)cc1,-3.17% (inactive)
2,Cc1ccc(C(C)C)c(OCC(O)CN2CCN(CCO)CC2)c1 (centres undefined),2.52% (inactive)
3,CN(C)/C=N/c1c(C#N)cnn1C,-9.88% (inactive)
4,O=C(O)c1ccc(CN2C(=O)c3ccccc3S2(=O)=O)cc1,-3.5% (inactive)
5,Cc1ccc(C(C#N)c2ccc3c(C(F)(F)F)cc(C(F)(F)F)nc3n2)cc1 (centres undefined),12% (inactive)
6,N#CC(c1ccccc1)c1ccc2c(C(F)(F)F)cc(C(F)(F)F)nc2n1 (centres undefined),-11.8% (inactive)
7,Cc1ccc2nc(-c3cc(N)cc(N)c3)oc2c1,56.3% (inactive)
8,CCc1ccc2oc(-c3cc(N)ccc3Cl)nc2c1,1.18% (inactive)
9,Cc1ccc(C)c(-c2nc3cc(N)ccc3o2)c1,77.1% (inactive)
10,Nc1ccc2oc(-c3cccc4ccccc34)nc2c1,4.7% (inactive)
11,Cc1ccc2nc(-c3cccnc3)oc2c1,-9.72% (inactive)
12,Nc1cccc(-c2nc3cc(S(=O)(=O)c4ccc5oc(-c6cccc(N)c6)nc5c4)ccc3o2)c1,-1.41% (inactive)
13,Cc1ccc(-c2nc3cc(N)ccc3o2)c(C)c1,8.94% (inactive)
14,CCc1ccc2oc(-c3cccc(N)c3)nc2c1,5.28% (inactive)
15,CC(C)CNS(=O)(=O)c1ccc(CCC(=O)Nc2cc(Cl)ccc2Oc2ccccc2)cc1,9.05% (inactive)
16,CC(=O)Nc1cccc(Cn2cccn2)c1,-6.83% (inactive)
17,Cc1ccc(C)c(S(=O)(=O)NC(Cc2c[nH]c3ccccc23)C(=O)O)c1 (centres undefined),-3.14% (inactive)
18,Cc1ccc(N(C(=O)c2ccncc2)C2C=CS(=O)(=O)C2)cc1 (centres undefined),-9.29% (inactive)
19,CCCCCCc1cc2cc(C(N)=O)c(=N)oc2cc1O,-2.17% (inactive)
20,CCCCCCc1cc2cc(C(=O)NCc3ccccc3)c(=N)oc2cc1O,-13.1% (inactive)
